HT1080 IDH1KD tx: kills HT-1080 cells with IDH1 knockdown. HT-1080 IDH1 knockdown viability, ATP luminescence, 48 h. Potency, µM (highest dose often 46.1 µM), hits mostly cytotoxic. 360,000 tested, 2% active. AID 686971
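% activity derives from luminescence (CellTiter-Glo), normalised to DMSO and no-cell wells. HT-1080-IDH1KD cells, 750/well, had 48 h compound exposure at 37 °C.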
KB-3-1 tox: KB-3-1 parental cell cytotoxicity | KB-3-1 viability, CellTiter-Glo ATP luminescence, 72 h | Potency, µM (titrated, usually from 46.1 µM), actives largely listed as cytotoxic | 400,000 tested, 1.4% active; note: nearly all actives have a fitted effect of over 60% in size
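Screening of KB-3-1 cells (DMEM, 10% FBS, phenol-red free) ran from lowest to highest compound concentration; after 72 h at 37 °C viability was read luminescently and curves fitted.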
KB-V1 MDR tox: KB-V1 MDR subline cytotoxicity | KB-V1 MDR cells viability, CellTiter-Glo, 72 h | Potency, µM (highest dose often 46.1 µM), hits mostly cytotoxic | 400,000 tested, 3.4% active | AID 1347076; note: nearly all actives have a fitted effect of over 60% in size
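Potencies derive from concentration-effect curves fitted to normalized luminescence (CellTiter-Glo) of KB-V1 cells treated for 72 h at 37 degrees C in phenol-red-free DMEM containing 10% FBS.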
MCF10A rereplic: DNA re-replication induction in MCF 10a cells. MCF 10A DNA re-replication, Hoechst nuclear intensity, 48 h. Potency, µM (highest dose often 46.1 µM), actives largely listed as activators. 350,000 tested, 2.9% active. AID 624296; note: nearly all actives have a fitted effect of over 50% in size
SW480 rereplic: inducers of DNA re-replication in SW480 colon cancer cells. 340,000 tested, 1.8% active. Potency, µM (highest dose often 46.1 µM), usual class: activators. SW480 DNA re-replication, Hoechst DNA content imaging, 48 h. AID 624297; note: nearly all actives have a fitted effect of over 55% in size
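Treated cells incubate 48 hr (37 C, 5% CO2), are stained 40 min with Hoechst, and nuclear fluorescence is enumerated; a rise in nuclei with high DNA signal marks re-replication.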
HT1080NT lethal: kills 2HG-producing HT-1080-NT fibrosarcoma cells; Potency, µM (doses to about 46.1 µM), hits mostly cytotoxic; 360,000 tested, 1.6% active; AID 686970; HT-1080-NT fibrosarcoma viability, CellTiter-Glo ATP luminescence, 48 h;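 note: NT is the 2HG producing partner of a matched IDH1 knockdown line; nearly all actives have a fitted effect of over 55% in size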
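A 48-hour cytotoxicity screen used HT-1080-NT cells plated 2 hours before compound delivery. ATP-based CellTiter-Glo luminescence measured viability, normalized to DMSO and no-cell controls.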
Numbers stand for hits; [ ] = dose if it differs, or a comment. Sampled rows, rich in hits. Any-hit rate of the full collection: about 8%. Calls come from the whole dose curve; as a rule, active = well fitted curve in the direction sought with a large enough effect; inconclusive = small, poorly fitted or top-dose-only effect, or another doubt; inactive = no such curve, though single readings can be large; an effect the other way counts as inactive or inconclusive.

O=C(Nc1ccc(S(=O)(=O)Nc2ncccn2)cc1)c1ccc(N2CCCC2=O)cc1 was read as HT1080 IDH1KD tx inactive, KB-3-1 tox inactive, KB-V1 MDR tox inactive, MCF10A rereplic inactive, SW480 rereplic inactive and HT1080NT lethal inactive.
Screening CC(=O)c1c(C)[nH]c(C(=O)C(C)Sc2nnc(NC3CC3)s2)c1C (configuration not stated) returned HT1080 IDH1KD tx inactive, MCF10A rereplic 18µM, SW480 rereplic inactive and HT1080NT lethal inactive.
`CC(C)(C)S(=O)(=O)/C(C#N)=C/Nc1ccccn1` gave HT1080 IDH1KD tx inactive, KB-3-1 tox inactive, KB-V1 MDR tox inactive, MCF10A rereplic inactive, SW480 rereplic inactive and HT1080NT lethal inactive.
`CC(=O)Nc1ccc(-c2ccnc3c2CC(C)(C(=O)NCCc2ccccc2)O3)cc1` (configuration not stated) gave HT1080 IDH1KD tx inactive, KB-3-1 tox 25.9µM, KB-V1 MDR tox inactive and HT1080NT lethal inactive.
For Cc1nc(N2CCN(C)CC2)c2c(C)c(C(=O)Nc3ccc(C)c(F)c3)sc2n1 the results were HT1080 IDH1KD tx 14.1µM, KB-3-1 tox inactive, KB-V1 MDR tox inactive, MCF10A rereplic inconclusive, SW480 rereplic inconclusive and HT1080NT lethal inactive[9.24 µM].
For COc1ccc(S(=O)(=O)N2CCN(c3ccccc3)CC2)cc1 the results were HT1080 IDH1KD tx inactive, KB-3-1 tox inactive, KB-V1 MDR tox inactive, MCF10A rereplic inactive, SW480 rereplic inactive and HT1080NT lethal inactive.
Screening CCOC(=O)c1cc(-c2ccccc2)sc1NC(=O)CSc1nnc(N)s1 returned HT1080 IDH1KD tx inactive, KB-3-1 tox inactive, KB-V1 MDR tox inconclusive, MCF10A rereplic inactive, SW480 rereplic inactive and HT1080NT lethal inactive.
O=S(=O)(/N=C/c1ccccc1O)c1cccs1 was read as HT1080 IDH1KD tx inactive, KB-3-1 tox inconclusive, KB-V1 MDR tox inactive, MCF10A rereplic inactive, SW480 rereplic inactive and HT1080NT lethal inactive.
COc1ccc(NC(=O)C(=O)c2cn(CC(=O)N3CCCC3)c3ccccc23)cc1 was read as HT1080 IDH1KD tx 0.37µM, KB-3-1 tox inconclusive, KB-V1 MDR tox inconclusive, MCF10A rereplic inconclusive, SW480 rereplic 0.46µM and HT1080NT lethal inconclusive.
`CC1CCC(C(O)(C(=O)O)C2CCCCC2)CC1C` (configuration not stated) gave HT1080 IDH1KD tx inconclusive, KB-3-1 tox inactive, KB-V1 MDR tox inactive, MCF10A rereplic inactive, SW480 rereplic inactive and HT1080NT lethal inactive.
For CCC(C)(C(=O)NC1CCCCC1)N(Cc1cccs1)C(=O)Cc1cccs1 (configuration not stated) the results were HT1080 IDH1KD tx inactive, KB-3-1 tox inactive, KB-V1 MDR tox 13µM, MCF10A rereplic inactive, SW480 rereplic inactive and HT1080NT lethal inactive.
For O=C(COc1ccccc1)Nc1ccc2[nH]c(=O)[nH]c2c1 the results were HT1080 IDH1KD tx inactive, KB-3-1 tox inactive, KB-V1 MDR tox inactive, MCF10A rereplic inactive, SW480 rereplic inactive and HT1080NT lethal inactive.
Screening CCN(CC)CCCC(C)NC(=O)c1c(NC(=O)c2ccccc2)sc2c1CCCC2 (configuration not stated) returned HT1080 IDH1KD tx inconclusive, KB-3-1 tox inactive, KB-V1 MDR tox inactive, MCF10A rereplic 4.6µM, SW480 rereplic inconclusive and HT1080NT lethal inconclusive.
`O=c1[nH]cc(S(=O)(=O)N2CCCc3ccccc32)c(=O)[nH]1` gave HT1080 IDH1KD tx inactive, KB-3-1 tox inactive, KB-V1 MDR tox inactive, MCF10A rereplic inactive, SW480 rereplic inactive and HT1080NT lethal inactive.

Bioassay records (PubChem BioAssay)
